MCF10A rereplic: induces DNA re-replication in MCF 10a normal breast cells; Potency, µM (titrated, usually from 46.1 µM), actives largely listed as activators; MCF 10A DNA re-replication, Hoechst nuclear intensity, 48 h; 350,000 compounds, 2.9% hits; note: nearly all actives have a fitted effect of over 50% in size
KB-V1 cytotox: kills drug-selected multidrug resistant KB-V1 cells. KB-V1 MDR cells viability, CellTiter-Glo, 72 h. Potency, µM (highest dose often 46.1 µM), usual class: cytotoxic. 400,000 compounds, 3.4% hits. AID 1347076; note: nearly all actives have a fitted effect of over 60% in size
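Readout: CellTiter-Glo luminescence, 10 min after addition. Cells: KB-V1 MDR subline, 72 h at 37 degrees C with compound. Analysis: corrected, normalized data fitted to concentration-effect curves.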
KB-3-1 cytotox: kills parental KB-3-1 adenocarcinoma cells | KB-3-1 viability, CellTiter-Glo ATP luminescence, 72 h | Potency, µM (series often up to 46.1 µM), most hits filed as cytotoxic | 400,000 compounds, 1.4% hits; note: nearly all actives have a fitted effect of over 60% in size
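Parental KB-3-1 adenocarcinoma cells in phenol-red-free DMEM with 10% FBS were pin-treated with compounds at several concentrations, incubated 72 h at 37 °C, and viability read by CellTiter-Glo luminescence; concentration-effect curves were fitted after normalization.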
PINK1 modulator: modulators of PINK1 expression. PINK1 immunofluorescence, high-content cytometry, 24 h. Potency, µM (top dose mostly 76.6 µM), most hits filed as activators. 410,000 compounds, 0.2% hits; active = well fitted activation curve with a large enough effect; inconclusive = small, poorly fitted or top-dose-only effect; cell line not stated here; note: nearly all actives have a fitted effect of over 65% in size
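PINK1 protein level read as immunofluorescence by microplate cytometer in a fixed, stained stable cell line after 24 h exposure to five compound concentrations, with CCCP as control.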
SW480 rereplic: inducers of DNA re-replication in SW480 colon cancer cells; 340,000 compounds, 1.8% hits; AID 624297; Potency, µM (doses to about 46.1 µM), usual class: activators; SW480 DNA re-replication, Hoechst DNA content imaging, 48 h; note: nearly all actives have a fitted effect of over 55% in size
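Hoechst fluorescence of nuclei (405 nm excitation, 500-530 nm emission) measured by plate-scanning imager after 48 hr compound exposure at 37 C; re-replication scored as increased number of nuclei with elevated intensity.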
TSG101-PTAP inh: blocks PTAP/TSG101 interaction to inhibit HIV-1 budding; Fluorescence polarization, FITC-PTAP peptide / Tsg101 binding; Potency, µM (top dose mostly 115 µM), most hits filed as inhibitors; 340,000 tested, under 10 active; active = well fitted inhibition curve with a large enough effect in the main read-out, with a control signal flat, not every such curve was filed as active; inconclusive = small, poorly fitted or top-dose-only effect, or effect the other way, or a change in a side signal; inactive = no such curve, though single readings can be large or run the other way
Target sequence (Q99816 whole entry, looked up): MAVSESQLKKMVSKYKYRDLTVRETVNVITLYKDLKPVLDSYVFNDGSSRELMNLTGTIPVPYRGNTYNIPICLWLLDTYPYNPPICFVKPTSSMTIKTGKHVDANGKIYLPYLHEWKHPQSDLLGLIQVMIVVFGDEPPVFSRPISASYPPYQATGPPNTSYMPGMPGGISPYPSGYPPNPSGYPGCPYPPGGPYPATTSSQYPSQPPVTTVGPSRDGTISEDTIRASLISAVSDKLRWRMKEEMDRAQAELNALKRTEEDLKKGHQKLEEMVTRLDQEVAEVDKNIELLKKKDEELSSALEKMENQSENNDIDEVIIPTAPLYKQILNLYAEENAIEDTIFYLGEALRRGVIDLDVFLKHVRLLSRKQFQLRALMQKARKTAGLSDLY
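Compounds were pin-transferred onto Tsg101 binding domain (10 uM final) in HEPES pH 7.5 buffer, then FITC-PTAP peptide was added at 50 nM final. After 20 min at RT, polarization reported peptide displacement across a qHTS concentration series.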
A number is an active result; n = inactive; u = inconclusive; x = not tested or not shown. Only some compounds are listed: those with a hit (about 6.8% of all), similar ones and a draw of the others. Unless noted, calls come from the whole dose curve; as a rule, active = well fitted curve in the direction sought with a large enough effect; inconclusive = small, poorly fitted or top-dose-only effect, or another doubt; inactive = no such curve, though single readings can be large; an effect the other way counts as inactive or inconclusive.

SMILES	MCF10A rereplic	KB-V1 cytotox	KB-3-1 cytotox	PINK1 modulator	SW480 rereplic	TSG101-PTAP inh
C=CCCC(=O)Nc1nc(C)c(-c2csc(Nc3ccccc3OC)n2)s1	n	u	7.31µM	n	u	n
CC[C@H](C)[C@@H]1NC(=O)[C@H]([C@@H](C)CC)NC(=O)[C@@H](CC(C)C)NC(=O)[C@H](Cc2ccccc2)NC(=O)[C@H](Cc2ccccc2)NC(=O)[C@@H]2CCCN2C(=O)[C@@H]2CCCN2C(=O)[C@H](C(C)C)NC(=O)[C@H](CC(C)C)NC1=O	21µM	n	u	n	u	n
Cc1c(-c2nnnn2-c2ccc(F)cc2)cnc2cc3c(cc12)OCO3	n	n	n	n	n	n
COc1cc2c(c(OC)c1OC)-c1ccc(NC(=O)c3ccc(F)cc3)c(=O)cc1[C@@H](NC(C)=O)CC2	3.3µM	n	u	n	u	n
CCOC(=O)c1c(C)[nH]c(C(=O)N/N=C/c2ccc(Br)cc2)c1C	u	n	u	n	0.73µM	n
Cc1nc(-c2ccc(F)cc2)c(CC(=O)N(C)CC(=O)Nc2ccccc2Cl)s1	n	3.7µM	n	n	n	n
C#CCOc1c(Cl)cc(/C=N/NC(N)=S)cc1OCC	n	u	n	n	n	n
COc1ccccc1N1CCN(C(=O)c2ccc(-c3ccc(Cl)cc3)o2)CC1	u	u	4.6µM	n	u	n
Cc1ccc(NC(=O)Cn2c(=O)nc(-c3ccccc3F)c3cc(Cl)ccc32)c(Br)c1	x	u	16µM	n	x	x
COCc1cc(C)nc2sc(C(=O)Nc3ccccc3OC)c(N)c12	u	n	n	n	20.6µM	n
Cc1cc(C=O)cc(C)c1[N+](=O)[O-]	x	n	n	x	x	x
Cc1ccc2c(=O)cc(C(=O)Nc3ccc(S(=O)(=O)N(C)Cc4ccccc4)cc3)oc2c1C	x	n	n	n	x	x
COc1ccc(-c2sc(NC(C)=O)nc2-c2ccccc2)cc1	u	18µM	u	n	u	n
COc1ccc(CCNC(=O)C2CCN(Cc3nc(-c4ccccc4F)oc3C)CC2)cc1OC	n	16µM	n	n	n	n
COc1cccc(C(C(=O)NC2CCCC2)N(C(=O)c2ccco2)c2ccccc2F)c1OC (stereo unspecified)	n	u	n	n	n	n
COc1ccc(CN2CCOc3ccc(CN4CCCCC4CO)cc3C2)c(OC)c1 (stereo unspecified)	x	x	x	n	x	x
CCOC(=O)c1ccc(Oc2cc(C)nc(SC)n2)cc1	1.8µM	9.2µM	9.2µM	n	6.5µM	n
Cn1c(=O)c(C(=O)Nc2ccccn2)c(O)c2ccccc21	n	2.31µM	18.4µM	n	n	n
CCS(=O)(=O)NCC(c1ccco1)N1CCN(c2ccccc2)CC1 (stereo unspecified)	n	23µM	n	n	n	n
Cc1nc(Nc2nc3ccccc3o2)nc2c1CCCC2	x	n	n	x	x	x
COc1ccc(CN2CCOc3c(O)cc(-c4cc(C)c5ccc(F)cc5n4)cc3C2)c(O)c1	x	x	x	n	x	x
O=C(NN1C(=O)/C(=C/C=C/c2ccccc2)SC1=S)c1ccncc1	18µM	n	n	n	n	n
CSc1cccc(NC(=O)N2CCN(S(=O)(=O)c3ccc4c(ccn4C)c3)CC2)c1	x	n	n	n	x	x
O=C(CCN1C(=O)NC2(CCCC2)C1=O)Nc1ccc(-c2nc3ccccc3s2)cc1	23µM	n	n	n	16µM	n
COc1ccc(C2=CC(c3cc(OC)c(OC)c(OC)c3)NC(=S)N2)cc1 (stereo unspecified)	u	n	u	n	18µM	n
SMILES	MCF10A rereplic	KB-V1 cytotox	KB-3-1 cytotox	PINK1 modulator	SW480 rereplic	TSG101-PTAP inh
CC(=O)NC(c1ccco1)c1ccc2cccnc2c1O (stereo unspecified)	u	u	8.2µM	n	3.3µM	n
COc1ccc(/C=N/NC(=O)c2nn(C)cc2Br)cc1CSCc1ccco1	n	x	x	n	n	n
O=C(Nc1ncccn1)c1cc(-c2cccc(Br)c2)nc2ccccc12	u	u	n	n	n	n
COC(=O)CCC(=O)OC1(C)C(=O)C2=COC(c3ccc(OC)cc3)=CC2=C(Br)C1=O (stereo unspecified)	u	n	n	n	n	n
COc1cc(OC)cc(C(=O)NCC(=O)OCc2cc(=O)oc3cc(OC)ccc23)c1	n	n	n	n	n	n
COc1cc(OC)cc(C(=O)Nc2ccc3nc(N4CCCCC4)cc(C)c3c2)c1	x	n	n	n	x	x
O=C(CCCN1C(=O)/C(=C\c2cccs2)SC1=S)Nc1ccc(O)cc1	n	n	n	n	20.6µM	n
CCOc1ccccc1C(=O)N[C@H](C(=O)OCc1cc([N+](=O)[O-])cc2c1OCOC2)C(C)C	n	5.8µM	n	n	n	n
COc1ccc(C(=O)Nc2nc3n(n2)C(c2ccc(F)cc2)C=C(c2ccc(Cl)cc2)N3)cc1 (stereo unspecified)	x	n	n	n	x	x

Bioassay records (PubChem)
